The source of these data is PubChem BioAssay (NCATS).

Inconclusive results are not listed. A number with no mark means an inactive call. Activity calls are given as the source filed them. The call rests on the fitted dose curve; in most records, active means well fitted curve in either direction with a large enough effect (not every such curve was filed as active); inconclusive means small, poorly fitted or top-dose-only effect, or another doubt; inactive means flat fitted curve, though single readings scatter.
On the % scale 0 is the no-effect control and ±100 the full control effect.

This assay can be described thus: Stat Signaling Pathway (AID 446).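 Further: ME-180 cervical cancer cells given 40 pM IL-6 alongside compound; SIE-controlled beta-lactamase reporter measured as 460/530 nm FRET emission ratio.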 The following applies: ME-180 SIE beta-lactamase reporter, IL-6 stimulated, 5 h; at 17.2 µM (top of the series) unless noted. In short, it runs like this: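 Screening format detects activators and inhibitors alike: ME-180 SIE-bla cells stimulated at 40 pM IL-6 for 5 hrs with compound, then dual-emission beta-lactamase read at 405 nm excitation.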
Take `CCCCCOc1ccccc1C(=O)NCCCC(=O)O`: the activity, negative = inhibition was 1.72%. For `C=CCOc1nc2c(c(=O)n(C)c(=O)n2C)n1Cc1ccc(Cl)cc1` the value was -5.11%; for `CCCOc1ccc(/C(O)=C2/C(=O)C(=O)N(CCN3CCOCC3)C2c2ccccc2)cc1` (stereo not given), -4.33%; for `Cc1ccc2cc(CN(C(=O)c3ccco3)c3ccccc3)c(=O)[nH]c2c1`, -2.89%. For `CCCNC(=O)N(C)c1nncnc1C(=O)NC` the value was -3.2%; for `CC(=O)N1CCN(C2c3cccc4cccc(c34)C2NS(=O)(=O)c2ccccc2)CC1` (stereo not given), 2.23%; for `CCN(CC)S(=O)(=O)c1cccc2c(N(C)C)cccc12`, 19%.

For `Cc1cc(N2C(=O)C(=O)/C(=C(/O)c3ccccc3)C2c2cccs2)no1` (stereo not given), the activity, negative = inhibition is -21%. In the case of `CC1C[C@@]2(NC(=O)NC2=O)C(C)CN1C` (stereo not given in full) it was 5.03%; in that of `CCOC(=O)c1ccc(N2CC(O)=C(c3nc4ccccc4c(=O)[nH]3)C2=N)cc1`, -21.7%; in that of `COC(=O)c1ccc(CSc2nc(N3CCOCC3)c3c(c2C#N)CC(C)(C)OC3)o1`, 20%. On to `CCC(CC)C1C(C#N)=C(N)Oc2n[nH]c(C)c21` (stereo not given), for which the activity, negative = inhibition was -16.5%.

Take `COc1ccc(C(=O)NCC(=O)n2nc(C)cc2C)cc1OC`: the activity, negative = inhibition is 16.4%.

Take `CC(C)CC(=O)Nc1ncnc2c1C(=O)CC(C)(C)C2`: the activity, negative = inhibition is 14.7%. Turning to `c1ccc(CSc2nnc(SCc3ccccn3)s2)nc1`, the activity, negative = inhibition is -4.62%. In the case of `O=C(O)C1CCCCN1S(=O)(=O)c1cccc2nsnc12` (stereo not given) it was 5.88%.

As for `Cn1c(=O)c2c3c(sc2n2c(SCC(N)=O)nnc12)CC(C(C)(C)C)CC3` (stereo not given), the activity, negative = inhibition was 14%.

Consider `CCOC(=O)C(NC=O)(NC(C)(C)C)C(=O)OCC`, for which the activity, negative = inhibition was 24.2%. For `CCOC(=O)c1ccc(NC(=O)COc2ccccc2OC)cc1` the value was 2.17%. For `O=S(=O)(/C=C/c1ccccc1)Nc1ccc2c(c1)OCO2` the value was -22.1%; for `CC(C)(C)NC(=O)/C=N/O`, 3.21%; for `Cc1ccc(OCC(=O)N(C)CCc2ccccn2)cc1`, 6.69%.

In the case of `O=C(O)c1cc2sccc2s1`, the activity, negative = inhibition was 2.27%. For `COc1cc(C2C(C(C)=O)=C(O)C(=O)N2c2ccc(Br)cn2)ccc1O` (stereo not given), the activity, negative = inhibition is -8.75%. For `Cc1[nH]c2ccc(F)cc2c(=O)c1SC(F)(F)C(F)C(F)(F)F` (stereo not given) the value was -1.13%; for `CN(C)CC(O)COc1ccc(C(C)(C)c2ccc(OCC(O)CN(C)C)cc2)cc1` (stereo not given), -4.4%; for `CCC(CC)n1[nH]c(=O)cc1N`, 2.51%. With `COc1ccc(C(C)=O)cc1CSCCC(=O)O`, the activity, negative = inhibition was 15.2%. In the case of `COc1ccc(NC2CC(=O)N(C)C2=O)cc1` (stereo not given) it was 11.9%; in that of `Cc1nnc2n(-c3ccccc3)c(=O)c3c4c(sc3n12)COC(C)(C)C4`, -0.141%; in that of `CN1C(=O)NC(c2ccccc2)C2=C1CN(Cc1ccccc1)C2=O` (stereo not given), -9.01%. For the molecule `COc1cccc(N2CCN(c3ncnc4c3[nH]c3ccc(F)cc34)CC2C)c1` (stereo not given), the activity, negative = inhibition is -104% (active). In the case of `N#Cc1c(-c2ccco2)cc(C2CC2)nc1N` it was -18.4%; in that of `COC(=O)c1ccc(C2/C(=C(/O)c3ccc(OC)cc3)C(=O)C(=O)N2c2cc(C)on2)cc1` (stereo not given), -20.1%; in that of `CC(=O)[C@H]1CC[C@H]2[C@@H]3CCC4=CC(=O)CC[C@]4(C)[C@H]3[C@H](O)C[C@]12C`, 2.53%. In the case of `Cc1ccc(N2C(=O)CC3(CC4C=CC3C4)C2=O)cc1` (stereo not given) it was 14%; in that of `COc1cccc(/C(O)=C2/C(=O)C(=O)N(CCN(C)C)C2c2ccc(Br)cc2)c1` (stereo not given), 0.896%; in that of `CC(C)C1Cc2c(sc3c2c(=O)n(Cc2ccccc2)c2nncn32)CO1` (stereo not given), -3.52%.

`Cc1cc(C)c2nc(SCCC#N)nc(C)c2c1`: the activity, negative = inhibition is 6.57%.

Take `COc1cc(-c2nn3c(-c4ccco4)nnc3s2)cc(OC)c1OC`: the activity, negative = inhibition was -1.97%.
